We go through 65 molecules from PubChem BioAssay AID376 (PDSP, 2006).

Screen size: about 2,000 compounds; about 250 (12%) were called active. Rule as the data show it: active = hERG blockade below about -20% or above about 20%; inactive = in between. For the sample, actives were picked, then their nearest neighbours and some compounds at random.

Chain of Voltage-gated inwardly rectifying potassium channel KCNH2 (Homo sapiens) (Q12809 whole entry, looked up): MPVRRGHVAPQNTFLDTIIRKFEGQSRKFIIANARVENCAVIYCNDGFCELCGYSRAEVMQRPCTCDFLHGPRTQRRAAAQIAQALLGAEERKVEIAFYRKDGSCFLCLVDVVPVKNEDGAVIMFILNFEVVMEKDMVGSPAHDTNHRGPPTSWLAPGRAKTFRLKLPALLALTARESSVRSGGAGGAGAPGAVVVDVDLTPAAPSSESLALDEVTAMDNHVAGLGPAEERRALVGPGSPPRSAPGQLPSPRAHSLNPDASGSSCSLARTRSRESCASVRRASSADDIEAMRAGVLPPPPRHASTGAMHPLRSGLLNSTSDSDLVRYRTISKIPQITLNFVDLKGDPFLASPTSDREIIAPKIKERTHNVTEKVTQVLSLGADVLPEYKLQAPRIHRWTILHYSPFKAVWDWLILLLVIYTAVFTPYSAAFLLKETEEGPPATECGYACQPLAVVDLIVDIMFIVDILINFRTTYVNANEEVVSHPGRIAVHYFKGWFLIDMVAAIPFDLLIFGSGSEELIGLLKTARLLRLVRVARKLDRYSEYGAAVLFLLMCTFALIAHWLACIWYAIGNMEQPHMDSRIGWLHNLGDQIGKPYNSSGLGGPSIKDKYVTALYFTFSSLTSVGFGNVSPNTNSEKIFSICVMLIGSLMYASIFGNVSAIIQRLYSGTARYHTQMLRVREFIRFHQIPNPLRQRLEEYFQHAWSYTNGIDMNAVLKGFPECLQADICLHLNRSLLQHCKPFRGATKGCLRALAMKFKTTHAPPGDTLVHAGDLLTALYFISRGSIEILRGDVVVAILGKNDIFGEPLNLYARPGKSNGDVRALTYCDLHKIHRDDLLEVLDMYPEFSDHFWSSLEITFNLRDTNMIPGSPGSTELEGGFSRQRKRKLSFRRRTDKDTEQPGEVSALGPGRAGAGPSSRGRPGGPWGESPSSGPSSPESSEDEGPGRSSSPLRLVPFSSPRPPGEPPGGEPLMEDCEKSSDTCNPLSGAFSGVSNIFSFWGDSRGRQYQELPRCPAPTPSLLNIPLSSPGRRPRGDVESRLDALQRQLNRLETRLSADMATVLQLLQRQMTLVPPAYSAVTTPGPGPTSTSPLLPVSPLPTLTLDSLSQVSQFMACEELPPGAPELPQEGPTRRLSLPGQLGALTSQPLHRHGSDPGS

The assay concerns the target Voltage-gated inwardly rectifying potassium channel KCNH2 (Homo sapiens) (UniProt Q12809). As to the kind of experiment: KCNH2 potassium channel function modulators, cell-based (AID 376).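 Also: 0% = buffer alone and 100% = reference blocker.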 As to conditions: hERG-expressing cells, channel activity single-concentration screen; concentration not given here. On the technique in general: The hERG channel carries a current that helps repolarise heart muscle cells.
In the case of `O=S(=O)(O)C(CO)c1ccccc1` (stereo not given) (tested in a mixture with another compound), the hERG blockade is 13.2% (inactive).

Consider `CCOP1(=O)OCC2OC(n3cnc4c(N)ncnc43)C(O)C2O1` (stereo not given), for which the hERG blockade was 5.38% (inactive).

As for `O=C(O)c1cc(-c2ccc3cc4c(cc3c2)OCO4)nc2ccccc12`, the hERG blockade is 17.2% (inactive).

As for `Cc1cc(C)c2nc3c(c(C(O)C4CCCCN4)c2c1)CCC3=Cc1ccc(Cl)cc1` (stereo not given), the hERG blockade is 8.84% (inactive).

Regarding `CCC(=O)Nc1ncnc2ncn(C(=O)CC)c12`, the hERG blockade was 12.6% (inactive).

Turning to `O=C(O)CC(=Cc1ccccc1)C(=O)O`, the hERG blockade is -18.3% (inactive).

`O=C(O)CCCN1CCCCC1`: the hERG blockade is -19.4% (inactive).

With `c1ccc2c(CN3CCN(Cc4c[nH]c5ccccc45)CC3)c[nH]c2c1`, the hERG blockade was -0.497% (inactive).

Consider `CC(C)C1=CC23CCC4C(C)(C(=O)O)CCCC4(C)C2CC1C(C(=O)O)C3C(=O)O` (stereo not given), for which the hERG blockade was 6.18% (inactive).

Consider `Cc1c(Cl)cc(C(C)(C)C)c(O)c1Cc1c(C)c(Cl)cc(C(C)(C)C)c1O`, for which the hERG blockade was 0.223% (inactive).

Consider `OC(C1=CC(=Cc2ccncc2)c2ccccc21)c1ccncc1` (stereo not given), for which the hERG blockade is 1.87% (inactive).

Regarding `OCC1OC(n2cnc3c(SCc4ccccc4)ncnc32)C(O)C1O` (stereo not given), the hERG blockade was 22.8% (active).

On to `COC1C=COC2(C)Oc3c(C)c(O)c4c(O)c(c(CN(C)C)c(O)c4c3C2=O)NC(=O)C(C)=CC=CC(C)C(O)C(C)C(O)C(C)C(OC(C)=O)C1C` (stereo not given), for which the hERG blockade was 16.3% (inactive).

In the case of `CN(C)CCN(c1ccccn1)c1ccccn1`, the hERG blockade is -15.1% (inactive).

On to `O=C(O)CSc1ccn(Cc2ccccc2)c1`, for which the hERG blockade is -5.01% (inactive).

Consider `OC1COC(OCc2ccccc2)C(O)C1O` (stereo not given), for which the hERG blockade is -4.05% (inactive).

With `CN(C)CC(C)(C)CN1c2ccccc2Sc2ccccc21`, the hERG blockade was 22.5% (active).

Take `NC(N)=Nc1ccc(-c2ccc(N=C(N)N)cc2)cc1`: the hERG blockade was -0.0188% (inactive).

Take `Cc1cn(CCC(N)C(=O)O)c(=O)[nH]c1=O` (stereo not given): the hERG blockade was 2.71% (inactive).

On to `CC1(C)C2CCC1(C)C(OC(=O)C=Cc1ccccc1)C2` (stereo not given), for which the hERG blockade was -7.8% (inactive).

On to `O=C1c2ccccc2C(=O)c2c(NC3CCCCC3)ccc(Nc3ccc(S(=O)(=O)O)cc3)c21`, for which the hERG blockade was 16.1% (inactive).

For `O=C(O)c1ccc(Oc2nc3ccccc3s2)cc1`, the hERG blockade was 1.79% (inactive).

For the molecule `CC[N+](C)(CC)CCN1C(=O)c2ccccc2S1(=O)=O`, the hERG blockade was -0.137% (inactive).

`O=S(=O)(O)c1cc(O)c2c(O)c(N=Nc3cccc4ccccc34)c(S(=O)(=O)O)cc2c1`: the hERG blockade is 9.29% (inactive).

`O=S(=O)(O)c1cc(N=[N+]([O-])c2cc(S(=O)(=O)O)c3ccccc3c2)cc2ccccc12`: the hERG blockade was 20.3% (active).

On to `CC(CN(C)C)C(=O)c1ccccc1C(=O)O` (stereo not given), for which the hERG blockade was 0.354% (inactive).

With `CC1NCCC(CC(=O)O)C1CC(=O)O` (stereo not given), the hERG blockade was -10.6% (inactive).

On to `Clc1ccc2c(NC3CCC(N4CCCCC4)CC3)ccnc2c1` (stereo not given), for which the hERG blockade was 53.4% (active).

For `Cc1cc2ccccc2c[n+]1CC(O)C[n+]1cc2ccccc2cc1C`, the hERG blockade was 26.1% (active).

Regarding `Cn1cnc([N+](=O)[O-])c1Sc1nc(N)nc2c1ncn2Cc1ccccc1`, the hERG blockade was 37% (active).

Turning to `Nc1ncnc2nc[nH]c12.Nc1ncnc2nc[nH]c12.[Cl][Pt]([Cl])([Cl])[Cl]`, the hERG blockade is 0.497% (inactive).

Turning to `N#CC(N=Nc1ccccc1C(=O)O)C(N)=O` (stereo not given), the hERG blockade is -0.342% (inactive).

Take `CC1CCN(CC(=O)N2c3ccccc3Sc3cc4ccccc4cc32)CC1`: the hERG blockade was 14% (inactive).

Take `OC(COc1cccc2ccccc12)CN1CCOCC1` (stereo not given): the hERG blockade is 2.26% (inactive).

Take `Oc1ccc(Cl)cc1Sc1cc(Cl)ccc1O`: the hERG blockade was 36.8% (active).

As to `CN(Cc1cc(Cl)cc(Cl)c1O)Cc1c(O)ccc2ccccc12`, the hERG blockade is 10.9% (inactive).

For the molecule `Nc1ccc(N(S(=O)(=O)c2ccccc2)S(=O)(=O)c2ccccc2)c(Cl)c1`, the hERG blockade was 0.845% (inactive).

Regarding `CC1(C)OCC(C2OC(On3nnc4ccc(Cl)cc43)C3OC(C)(C)OC23)O1` (stereo not given), the hERG blockade is 12.7% (inactive).

Consider `CN(C)CCC(C(=O)C(C)(C)C)c1ccccn1` (stereo not given), for which the hERG blockade was -9.42% (inactive).

On to `O=C(O)CC(Cc1ccc2c(c1)OCO2)C(=O)O` (stereo not given), for which the hERG blockade is 6.12% (inactive).

Take `Clc1ccc(CSc2ncnc3c2ncn3C2CCCCO2)cc1` (stereo not given): the hERG blockade was 24.5% (active).

`c1nc(NCCc2cnc[nH]2)c2[nH]cnc2n1`: the hERG blockade is -31% (active).

Consider `CC(=O)OC1CCC2(C)C(=CCC3C2CCC2(C)C3CC3OC4(CCC(C)CN4)C(C)C32)C1` (stereo not given), for which the hERG blockade is -9.31% (inactive).

Consider `Fc1cccc(Cl)c1C=NN=C1c2ccccc2-c2ccccc21`, for which the hERG blockade was 4.24% (inactive).

Regarding `CN(C)S(=O)(=O)c1ccc(Nc2ccc(O)c3c2C(=O)c2c([N+](=O)[O-])ccc(O)c2C3=O)cc1`, the hERG blockade is 64.1% (active).

On to `NC(N)=NC(CC(=O)O)c1ccccc1` (stereo not given), for which the hERG blockade was 10.4% (inactive).

With `CC(=O)NC(Cc1ccc(O)cc1)C(=O)O` (stereo not given), the hERG blockade was -8.5% (inactive).

For the molecule `c1ccc(C(CCN2CCCC2)c2ccccn2)cc1` (stereo not given), the hERG blockade is 3.48% (inactive).

As for `CC(=O)Nc1nc(NC(C)=O)c2[nH]c(CO)nc2n1`, the hERG blockade was 0.0402% (inactive).

With `Cn1c(=O)c2[nH]c(CS(=O)(=O)Cc3nc4c([nH]3)c(=O)n(C)c(=O)n4C)nc2n(C)c1=O`, the hERG blockade is -2.72% (inactive).

On to `Nc1c(S(=O)(=O)O)cc(S(=O)(=O)O)c2ccc(N=Nc3ccccc3)c(O)c12`, for which the hERG blockade was 11.9% (inactive).

For the molecule `CC12CCC(=O)C=C1CCC1C2C(O)CC2(C)C1CCC2(O)C(=O)COC(=O)C1CCCC1` (stereo not given), the hERG blockade is -2.63% (inactive).

Take `c1ccc2c[n+](Cc3ccnc4ccccc34)ccc2c1`: the hERG blockade was 16.2% (inactive).

With `Cn1c(N)c(N=Nc2ccc(S(N)(=O)=O)cc2)c(=O)n(C)c1=O`, the hERG blockade was 31.1% (active).

Regarding `Clc1cccc(Cl)c1C(Nc1nncs1)Nc1nncs1`, the hERG blockade is -3.96% (inactive).

`OCCNc1ncnc2nc[nH]c12`: the hERG blockade was 3.32% (inactive).

Regarding `N=C1C=CC(=C(c2ccc(N)cc2)c2ccc(N)cc2)C=C1`, the hERG blockade is 9.77% (inactive).

As for `Nc1ccc(S(=O)(=O)c2ccc(NC(=O)c3cccnc3)cc2)cc1`, the hERG blockade was 12.7% (inactive).

In the case of `Cc1ccc(CN2CCN(Cc3ccc(C)o3)C(C)C2)o1` (stereo not given), the hERG blockade is 0.417% (inactive).

Take `O=C(O)C1C2C=CC(O2)C1C(=O)NCc1ccncc1` (stereo not given): the hERG blockade is -11% (inactive).

For `NC(=O)NC(=O)C1CCCCC1C(=O)O` (stereo not given), the hERG blockade is -24.9% (active).

Regarding `N=C(N)SCc1cc(Cl)cc(Cl)c1O`, the hERG blockade was 12.3% (inactive).

Turning to `C=CCSc1nc2c(N)ncnc2n1C1OC(CO)C(O)C1O` (stereo not given), the hERG blockade is -7.69% (inactive).

As to `Cc1cc2nc3[nH]c4c(Cl)cc(Cl)cc4c3nc2cc1C`, the hERG blockade is -2.06% (inactive).

Consider `Nc1nc(N)c(N=Nc2ccc(C(=O)O)c(O)c2)c(N)n1`, for which the hERG blockade was 12.4% (inactive).
